PubChem BioAssay AID1159580 (chemical genetic matrix, 2015)
Several values for one entry are separate records, joined by “and”; a condition that tells them apart may be missing. Identical values can stand only once. In all, about 5,500 compounds went through this assay and about 2,000 (36%) were called active. Another 18% or so got no clear call; they are omitted. No stated cut-off is given here; in the data, active means normalized growth mostly below about 0.91 (no sharp cut-off); inconclusive means no clear call, values can overlap the other calls; inactive means mostly above about 0.92. Some of the results follow.

Assay: chemical genetic growth profiling, strain panel (AID 1159580);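 further: tested at 20 µM; growth read once vehicle control cultures reached saturation at 30 °C; 1 = growth at the plate median or of vehicle wells; lower values mean less growth of the strain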
Conditions: S. cerevisiae deletion strains, growth OD

Measured: normalized growth

NS(=O)(=O)c1cc(C2(O)NC(=O)c3ccccc32)ccc1Cl (stereo not given)
inactive: locus YAL021C, strain ccr4, hits give low values 0.958 | locus YAL026C, strain drs2, hits give low values 0.991 | locus YAL030W, strain snc1, hits give low values 0.993 | locus YBL061C, strain skt5, hits give low values 0.996 | locus YBR009C, strain hhf1, hits give low values 1.01 | locus YBR021W, strain FUR4, hits give low values 1.02 | locus YBR023C, strain chs3, hits give low values 0.992 | locus YBR171W, strain sec66, hits give low values 0.985 | locus YBR229C, strain ROT2, hits give low values 1.01 | locus YBR231C, strain swc5, hits give low values 0.972 | locus YBR279W, strain paf1, hits give low values 0.996 | locus YCL011C, strain gbp2, hits give low values 0.99 | locus YCL016C, strain dcc1, hits give low values 0.987 | locus YCL029C, strain bik1, hits give low values 1.02 | locus YCL061C, strain MRC1, hits give low values 0.986 | locus YCL069W, strain vba3, hits give low values 0.999 | locus YCR088W, strain abp1, hits give low values 0.994 | locus YDL005C, strain med2, hits give low values 0.974 | locus YDL035C, strain GPR1, hits give low values 0.997 | locus YDL040C, strain nat1, hits give low values 0.995 | locus YDL074C, strain BRE1, hits give low values 1.03 | locus YDL101C, strain DUN1, hits give low values 1.02 | locus YDL134C, strain PPH21, hits give low values 1 | locus YDL185W, strain tfp1, hits give low values 1.03 | locus YDL192W, strain arf1, hits give low values 1.01 | locus YDR001C, strain nth1, hits give low values 0.99 | locus YDR069C, strain doa4, hits give low values 0.993 | locus YDR101C, strain arx1, hits give low values 1 | locus YDR137W, strain rgp1, hits give low values 1.01 | locus YDR159W, strain sac3, hits give low values 1.01 | locus YDR162C, strain NBP2, hits give low values 1.01 | locus YDR195W, strain ref2 0.929 | locus YDR297W, strain sur2, hits give low values 0.995 | locus YDR318W, strain mcm21, hits give low values 1.02 | locus YDR334W, strain swr1, hits give low values 1.01 | locus YDR335W, strain msn5, hits give low values 0.991 | locus YDR388W, hits give low values 1.02 | locus YDR392W, strain spt3, hits give low values 1.04 | locus YDR502C, strain sam2, hits give low values 1.02 | locus YEL003W, strain gim4, hits give low values 0.985 | locus YEL037C, strain rad23, hits give low values 0.992 | locus YEL061C, strain CIN8 (second series), hits give low values 1 | locus YEL061C, strain CIN8, hits give low values 1.01 | locus YER015W, strain faa2, hits give low values 0.985 | locus YER016W, strain bim1, hits give low values 0.997 | locus YER110C, hits give low values 1.02 | locus YER111C, strain swi4, hits give low values 0.997 | locus YER155C, strain BEM2 (second series), hits give low values 0.939 | locus YER155C, strain BEM2, hits give low values 1.01 | locus YER167W, strain BCK2, hits give low values 1.01 | locus YFR010W, strain ubp6, hits give low values 0.982 | locus YGL078C, strain dbp3, hits give low values 1.02 | locus YGL086W, strain mad1, hits give low values 1.01 | locus YGL167C, strain pmr1, hits give low values 0.99 | locus YGL173C, strain kem1, hits give low values 0.968 | locus YGL227W, strain vid30, hits give low values 0.997 | locus YGL240W, strain doc1, hits give low values 0.964 | locus YGL248W, strain PDE1, hits give low values 1.02 | locus YGL253W, strain hxk2, hits give low values 1 | locus YGR078C, strain PAC10, hits give low values 1.02 | locus YGR135W, strain pre9, hits give low values 1.04 | locus YGR229C, strain SMI1, hits give low values 1.01 | locus YGR252W, strain gcn5, hits give low values 0.991 | locus YHR013C, strain ard1, hits give low values 0.952 | locus YHR027C, strain rpn1, hits give low values 0.99 | locus YHR030C, strain SLT2, hits give low values 1.01 and 0.984 | locus YHR079C, strain IRE1 (second series), hits give low values 1.01 | locus YHR079C, strain IRE1, hits give low values 0.99 | locus YHR094C, strain hxt1, hits give low values 1.01 | locus YHR129C, strain ARP1, hits give low values 1.01 | locus YHR142W, strain chs7, hits give low values 1.01 | locus YHR200W, strain rpn10, hits give low values 1.02 | locus YIL066C, strain RNR3, hits give low values 1.01 | locus YIL073C, strain SPO22, hits give low values 1.06 | locus YIL125W, strain kgd1, hits give low values 1.01 | locus YIR030C, strain dcg1, hits give low values 1.03 | locus YJL092W, strain hpr5, hits give low values 0.993 | locus YJL095W, strain BCK1 (second series), hits give low values 0.997 | locus YJL095W, strain BCK1, hits give low values 1.03 and 0.98 | locus YJL115W, strain asf1, hits give low values 0.983 | locus YJL129C, strain trk1, hits give low values 0.979 | locus YJL134W, strain LCB3, hits give low values 1 | locus YJL154C, strain vps35, hits give low values 0.984 | locus YJL164C, strain tpk1, hits give low values 0.981 | locus YJL166W, strain qcr8, hits give low values 0.977 | locus YJL168C, strain set2, hits give low values 1.02 | locus YJL187C, strain SWE1 (second series), hits give low values 1.03 | locus YJL187C, strain SWE1, hits give low values 0.991 | locus YJR043C, strain POL32, hits give low values 0.986 | locus YJR066W, strain TOR1, hits give low values 0.946
